In PubChem BioAssay (Tox21) one finds Potency data, which are given here for 36 molecules.

Results filed as inconclusive are left out. Where a call stands in place of a potency, no number is given. Calls of active or inactive are those of the source. Calls follow the shape of the full dose curve.

The nature of the test: qHTS assay for small molecule agonists of the p53 signaling pathway (AID 651631). Also: nearly all actives have a fitted effect of over 15% in size. As to conditions: HCT-116 p53RE-bla reporter, beta-lactamase FRET ratio, 16 h; series mostly up to 73.3 µM. In outline: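 Agonist mode screen using a stably integrated beta-lactamase gene under p53 response elements in HCT-116 cells. Compound exposure lasts 16 h at 37 °C; fluorescence intensity is measured following 2 h FRET substrate loading.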
In general terms: In qHTS, concentration-response curves come from the screen itself.
As for `COc1nc(C)nc(NC(=O)NS(=O)(=O)c2ccccc2OCCCl)n1`, the Potency result is “inactive”.

Consider `CCCCNC(=S)NCCCC`, for which the Potency result is “inactive”.

For the molecule `CC(C)(C)c1cccc(O)c1`, the Potency entry was “inactive”.

Consider `O=C1CCC(C2CCCCC2)CC1`, for which the Potency result was “inactive”.

With `COC(=O)c1ccc2cc(C(=O)OC)ccc2c1`, the Potency entry is “inactive”.

Take `CCCc1c2oc(C(=O)O)cc(=O)c2cc2c(=O)cc(C(=O)O)n(CC)c12`: the Potency result is “inactive”.

In the case of `CC(CNC1CCCCC1)OC(=O)c1ccccc1` (stereo unspecified), the Potency result is “inactive”.

Regarding `CC(C)OC(C)C`, the Potency result was “inactive”.

As to `OCCN(CCO)c1ccccc1`, the Potency result was “inactive”.

`O=C(C(Cl)Cl)N1CCOC12CCCCC2`: the Potency result is “inactive”.

Regarding `CCCCCCCCCC#N`, the Potency result was “inactive”.

As for `CCOC(=O)C(Br)c1ccccc1` (stereo unspecified), the Potency entry is “inactive”.

Take `C[C@@H](N)C(=O)O`: the Potency result was “inactive”.

As for `O=C1N(c2ccccc2)c2ccccc2C1(Cc1ccncc1)Cc1ccncc1`, the Potency entry was “inactive”.

Turning to `Cc1ccsc1C(=CCCN1CCC[C@@H](C(=O)O)C1)c1sccc1C`, the Potency result is “inactive”.

In the case of `C=CCc1cc(OC)c(O)c(C(=O)NCCO)c1`, the Potency result was “inactive”.

`CCc1cc(Cl)c(OC)c(C(=O)NC[C@@H]2CCCN2CC)c1O`: the Potency result was “inactive”.

Take `CCCCOc1cc(C(=O)NCCN(CC)CC)c2ccccc2n1`: the Potency entry was “inactive”.

Take `CCC(=O)O[C@]1(C(=O)SCF)[C@H](C)C[C@H]2[C@@H]3C[C@H](F)C4=CC(=O)C=C[C@]4(C)[C@@]3(F)[C@@H](O)C[C@@]21C`: the Potency result was “inactive”.

For the molecule `NNS(=O)(=O)c1ccc(Oc2ccc(S(=O)(=O)NN)cc2)cc1`, the Potency result was “inactive”.

Consider `CN(CC1(C)CCCO1)S(=O)(=O)c1ccc(Cl)c(S(N)(=O)=O)c1` (stereo unspecified), for which the Potency result is “inactive”.

On to `CCCCCOc1ccc(C2SC(=O)NC2=O)cc1OCC` (stereo unspecified), for which the Potency result is “inactive”.

Take `CCCCNCCCC`: the Potency entry is “inactive”.

Take `CC(C)c1ccccc1`: the Potency entry is “inactive”.

Consider `CC/C=C\CCOC(=O)C(C)C`, for which the Potency result is “inactive”.

In the case of `CCC1(C)NC(=O)NC1=O` (stereo unspecified), the Potency result is “inactive”.

For `Cc1cc(S(=O)(=O)O)c(N)cc1Cl`, the Potency entry is “inactive”.

As for `COc1cc(N)c(Cl)cc1C(=O)NC1CCN(Cc2ccccc2)CC1`, the Potency entry was “inactive”.

`CCOC(=O)C1CC(=O)C(=C(O)C2CC2)C(=O)C1` (stereo unspecified): the Potency result was “inactive”.

Consider `O=S(=O)(O)C(F)(F)F`, for which the Potency result was “inactive”.

Regarding `O=c1[nH]cnc2c1ncn2[C@@H]1O[C@H](CO)[C@@H](O)[C@H]1O`, the Potency entry was “inactive”.

As for `Cc1cc(NS(=O)(=O)c2ccc(N)cc2)nc(C)n1`, the Potency entry was “inactive”.

Take `CC(C)CCCCCCc1ccc(OCCOCCO)cc1`: the Potency entry was “inactive”.

On to `CC1(C)S[C@@H]2[C@H](NC(=O)C(C(=O)O)c3ccccc3)C(=O)N2[C@H]1C(=O)O` (stereo partly specified), for which the Potency entry is “inactive”.

As to `CCCCCCCCOC(=O)CCCCCCCCC(=O)OCCCCCCCC`, the Potency entry is “inactive”.

As for `O=C1C=CC(=O)O1`, the Potency entry is “inactive”.
